Experimental data reported in PubChem BioAssay AID1865 (National Center for Advancing Translational Sciences (NCATS), 2009).
About 540 (0.19%) of roughly 280,000 compounds were called active. About 2% were inconclusive and are not listed. The call rests on the fitted dose curve; in most records, active means well fitted activation curve with a large enough effect; inconclusive means small, poorly fitted or top-dose-only effect; inactive means flat fitted curve, though single readings scatter. The entries come from a sample that favours actives as a whole.

Assay: Quantitative High-Throughput Screen for Regulators of Epigenetic Control; further: nearly all actives have a fitted effect of over 60% in size; on GFP activation: % of control where 0% means no effect
Details: murine LDR cells, GFP reporter derepression, 30 h; series mostly up to 53.9 µM; GFP activation: at the top concentration
From the text: NIH Molecular Libraries Screening Centers Network [MLPCN] NIH Chemical Genomics Center [NCGC] MLSCN Grant: 1 X01 MH079860-01 Assay Provider: Elisabeth D. Martinez, University of Texas SW Medical Center NCGC Assay Overview: The Locus Derepression (LDR) assay detects the derepression or induction of a GFP reporter that is stably integrated in a genomic region of murine cells that is presumably silenced. Transcription of the GFP reporter is controlled by a CMV promoter, which normally is constitutively active. However, this cell line, termed LDR, was selected for lack of constitutive production of GFP. GFP production can be induced by incubating the cells with histone deacetylase or DNA methyltransferase inhibitors (Martinez et al., 2006). Compounds that derepress or induce this reporter locus are identified by enumerating GFP positive cells using a laser-scanning microplate cytometer (Auld et al., 2006). This assay was screened against the MLSMR earlier (AID 597; (Johnson et al., 2008) and has been rescreened here against the expanded collection.
NCGC Assay Protocol Summary: Three hundred LDR cells in 5 uL per well were dispensed into black, clear-bottom 1536-well plates. Twenty-three nL compound was transferred to the assay plate and cells were incubated 30 hours at 37 C. Medium was removed, cells were washed two times with PBS, and GFP-positive cells were enumerated as fluorescent objects between the sizes of 20 to 120 um width and depth using an Acumen Explorer. References Auld, DS, Johnson, RL, Zhang, YQ, Veith, H, Jadhav, A, Yasgar, A, Simeonov, A, Zheng, W, Martinez, ED, Westwick, JK, Austin, CP, Inglese, J (2006). Fluorescent protein-based cellular assays analyzed by laser-scanning microplate cytometry in 1536-well plate format. Methods Enzymol 414: 566-89. Johnson, RL, Huang, W, Jadhav, A, Austin, CP, Inglese, J, Martinez, ED (2008). A quantitative high-throughput screen identifies potential epigenetic modulators of gene expression. Anal Biochem 375: 237-48. Martinez, ED, Dull, AB, Beutler, JA, Hager, GL (2006). High-content fluorescence-based screening for epigenetic modulators. Methods Enzymol 414: 21-36.
Potency means the concentration at half of the fitted maximal effect.

SMILES	GFP activation	Potency
COc1ccc(Cc2nc3ccc(C(=O)NCc4ccc(OC)cc4OC)cc3o2)cc1	-1.69% (inactive)	–
CCN1CCN(CCCNC(=O)c2cnn(-c3ccc(C)cc3C)c2C2CCN(C(=O)OC(C)(C)C)CC2)CC1	0% (inactive)	–
Cc1ccc(NC(=O)c2cc(S(=O)(=O)NCCC3=CCCCC3)ccc2F)cc1C	-1.18% (inactive)	–
COc1cc(OC)c(OC)cc1/C=C/c1nc2cc3ccccc3cc2c(=O)n1-c1ccc(F)c(Cl)c1	0.436% (inactive)	–
COc1ccc(CCn2cc3c(c2-c2ccc(Br)cc2)c(=O)n(C)c(=O)n3C)cc1OC	-2.56% (inactive)	–
O=C(Nc1ccc(Br)cc1)c1cc2nc(-c3ccccc3)cc(-c3ccccc3)n2n1	-1.59% (inactive)	–
CC(C)c1ccc2oc(-c3cc(NC(=O)c4cccs4)ccc3Cl)nc2c1	-1.08% (inactive)	–
CC(C)(C)c1ccc(C(=O)N2CCC(c3nc(-c4ccc(S(=O)(=O)N5CCCC5)cc4)no3)CC2)cc1	1.37% (inactive)	–
CNC(=O)c1ccc(-c2nc(CN3CCc4ccccc43)c(C)o2)cc1	-1.24% (inactive)	–
N#Cc1c(-c2ccc(F)cc2)cc(C2CC2)nc1SCC(=O)c1cccs1	–	10 µM (active)
O=C(NCc1ccccc1Cl)c1cccn1-c1nnc(N2CCCCC2)s1	0.374% (inactive)	–
COc1ccc(CC(=O)N2CC(=O)Nc3ccc(Br)cc3C2c2ccc(F)cc2)cc1OC (stereo not drawn)	-6.76% (inactive)	–
COc1cccc(CNC(=O)C(=O)NCC(c2cccs2)S(=O)(=O)c2ccccc2)c1 (stereo not drawn)	4.17% (inactive)	–
CC(C)c1ccc(NC(=O)CN(C)S(=O)(=O)c2ccc3c(c2)c(=O)n(C)c(=O)n3C)cc1	-1.11% (inactive)	–
O=C(NC1CCN(Cc2ccccc2)CC1)c1ccc(Cn2c(=O)c3ccccc3n(Cc3cccc(F)c3)c2=O)cc1	-0.885% (inactive)	–
COc1ccc(C(C[N+](=O)[O-])n2nc(C)cc2C)cc1 (stereo not drawn)	–	12.6 µM (active)
Nc1c(C(=O)c2cccs2)sc2nsc(SCCN3CCCCC3)c12	–	3.55 µM (active)
Cc1ccc(NC(=O)CN2c3ccccc3S(=O)(=O)c3ccccc32)cc1F	1.72% (inactive)	–
CCCCCn1c(=O)[nH]c2cc(C(=O)Nc3ccc(F)cc3)ccc2c1=O	-4.84% (inactive)	–
CC(C)c1ccc(S(=O)(=O)Nc2ccc(O)c(Sc3nc4ccccc4s3)c2)cc1	-3.44% (inactive)	–
Cc1cc(Nc2cccc(C(F)(F)F)c2)nc2ccc(NC(=O)c3ccc(=O)[nH]c3)cc12	-0.401% (inactive)	–
COc1ccc(CCNC(=O)CCCn2c(=O)c3ccccc3n(Cc3ccc(C)cc3)c2=O)cc1OC	0% (inactive)	–
CCOc1ccc(CNCc2c(C(=O)O)c(C)n(Cc3cccc(OC)c3)c2C)cc1OC	-1.61% (inactive)	–
Cc1ccc(-c2cnc(NCc3ccc(C(C)C)cc3)n2C)cc1	-0.242% (inactive)	–
CCOc1cc(-c2nnc(SCC(=O)NC3CCCC3)nc2-c2ccc(OC)c(OCC)c2)ccc1OC	0.833% (inactive)	–
CN(C)CCCn1c(-c2ccc(Cl)cc2)csc1=Nc1ccccc1	2.14% (inactive)	–
O=C(CSc1oc(-c2ccco2)nc1S(=O)(=O)c1ccc(Cl)cc1)c1ccccc1	-0.982% (inactive)	–
Cc1cccc(CCNC(=O)c2ccc3c(c2)nc2n3CCC(C)C2)c1 (stereo not drawn)	12.7% (inactive)	–
